Experimental findings from paper PMC7862700, “An all-to-all approach to the identification of sequence-specific readers for epigenetic DNA modifications on cytosine” are described below.

What all share (assay): DAPPL (digital affinity profiling via proximity ligation, sequencing); 10 mM Tris-HCl pH 7.5, 50 mM NaCl, 1 mM DTT, 4% glycerol, room temperature, 30 min; GST-TFs on glutathione beads, 16-mer random dsDNA library, 0.1% formaldehyde crosslink after washing; high values mean tight binding
One assay has as its target T1, ELK3 (Homo sapiens, UniProt P41970 1-407).
T1 sequence: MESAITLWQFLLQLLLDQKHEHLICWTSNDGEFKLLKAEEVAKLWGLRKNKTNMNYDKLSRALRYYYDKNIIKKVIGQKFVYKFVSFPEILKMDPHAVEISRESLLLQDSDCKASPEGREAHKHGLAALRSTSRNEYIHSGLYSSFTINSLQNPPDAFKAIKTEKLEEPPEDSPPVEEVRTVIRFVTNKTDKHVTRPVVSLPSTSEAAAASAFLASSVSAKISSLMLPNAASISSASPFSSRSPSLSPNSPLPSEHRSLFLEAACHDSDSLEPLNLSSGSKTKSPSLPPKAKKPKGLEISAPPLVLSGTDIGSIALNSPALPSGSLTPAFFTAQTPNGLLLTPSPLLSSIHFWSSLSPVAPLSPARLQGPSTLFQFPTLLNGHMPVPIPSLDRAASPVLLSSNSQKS
The settings on record: protein: recombinant; tags: N-terminal GST; dsDNA, one strand shown. The essentials: (§1)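 Yeast served to express human transcription factors as GST fusions, which were then captured on glutathione beads and labelled with DNA barcodes. Pooled with a tag-only sample, they were incubated with 200 nmole of a 16-mer random double-stranded DNA library for 30 min at room temperature in Tris/NaCl/DTT/glycerol buffer, washed, crosslinked with 0.1% formaldehyde, ligated by proximity, amplified by PCR and sequenced. Dividing each hexamer's read frequency for a factor by its frequency for the tag-only sample gives the binding signal.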

Another assay has as its target HSF1 (Homo sapiens, UniProt Q00613 1-529). The settings on record: protein: recombinant; tags: N-terminal GST; chain copies: 3; dsDNA, one strand shown. The essentials: as §1
The target of a further assay is T2, SPIC (Homo sapiens, UniProt Q8N5J4 1-248).
T2 sequence: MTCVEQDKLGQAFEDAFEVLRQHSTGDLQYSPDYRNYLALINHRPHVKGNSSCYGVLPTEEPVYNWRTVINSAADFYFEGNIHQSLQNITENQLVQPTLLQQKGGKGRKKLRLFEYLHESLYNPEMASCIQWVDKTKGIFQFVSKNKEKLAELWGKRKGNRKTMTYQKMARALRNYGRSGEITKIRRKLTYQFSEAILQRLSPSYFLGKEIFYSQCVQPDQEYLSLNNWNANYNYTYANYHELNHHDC
Conditions: protein: recombinant; tags: N-terminal GST; dsDNA, one strand shown. The essentials: as §1

The target in a further assay is CRX (Homo sapiens, UniProt O43186 1-299). Conditions: protein: recombinant; tags: N-terminal GST; dsDNA, one strand shown. The essentials:
as §1

The target in another assay is T3, SPDEF (Homo sapiens, UniProt O95238 1-335).
T3 sequence: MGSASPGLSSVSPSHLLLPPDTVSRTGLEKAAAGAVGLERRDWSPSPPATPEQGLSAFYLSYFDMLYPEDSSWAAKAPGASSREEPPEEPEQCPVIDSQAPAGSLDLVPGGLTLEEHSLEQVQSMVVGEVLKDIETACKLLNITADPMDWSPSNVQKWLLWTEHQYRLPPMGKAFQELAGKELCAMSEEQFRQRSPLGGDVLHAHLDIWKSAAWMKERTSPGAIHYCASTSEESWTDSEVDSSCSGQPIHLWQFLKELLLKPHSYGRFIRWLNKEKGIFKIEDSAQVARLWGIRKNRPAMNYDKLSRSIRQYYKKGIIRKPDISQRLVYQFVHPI
The settings on record: protein: recombinant; tags: N-terminal GST; dsDNA, one strand shown. The essentials:
as §1

Another assay addresses T4, ELF5 (Homo sapiens, UniProt Q9UKW6-2 1-255).
T4 sequence: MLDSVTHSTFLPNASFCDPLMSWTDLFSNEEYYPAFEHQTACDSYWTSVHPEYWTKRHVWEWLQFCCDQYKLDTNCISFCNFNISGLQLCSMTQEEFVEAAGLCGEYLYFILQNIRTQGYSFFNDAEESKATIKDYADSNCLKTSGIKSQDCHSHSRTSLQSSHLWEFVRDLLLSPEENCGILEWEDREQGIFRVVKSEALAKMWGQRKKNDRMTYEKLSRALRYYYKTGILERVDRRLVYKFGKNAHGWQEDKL
The settings on record: protein: recombinant; tags: N-terminal GST; dsDNA, one strand shown. The essentials:
as §1

The target of a further assay is T5, FLI1 (Homo sapiens, UniProt Q01543 1-452).
T5 sequence: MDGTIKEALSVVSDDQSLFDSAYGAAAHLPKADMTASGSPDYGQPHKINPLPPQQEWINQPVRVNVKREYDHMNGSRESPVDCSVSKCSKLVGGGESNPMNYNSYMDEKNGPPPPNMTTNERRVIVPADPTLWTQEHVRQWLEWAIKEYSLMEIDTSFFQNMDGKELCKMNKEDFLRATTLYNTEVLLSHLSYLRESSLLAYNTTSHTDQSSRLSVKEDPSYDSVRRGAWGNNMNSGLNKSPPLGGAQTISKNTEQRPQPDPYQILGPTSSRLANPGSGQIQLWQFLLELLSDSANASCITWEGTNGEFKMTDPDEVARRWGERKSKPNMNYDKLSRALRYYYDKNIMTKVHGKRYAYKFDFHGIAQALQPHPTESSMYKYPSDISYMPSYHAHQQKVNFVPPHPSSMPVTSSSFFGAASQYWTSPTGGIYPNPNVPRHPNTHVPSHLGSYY
Conditions: protein: recombinant; tags: N-terminal GST; dsDNA, one strand shown. An outline of the steps: as §1

HSF1, sequence (Q00613 whole entry): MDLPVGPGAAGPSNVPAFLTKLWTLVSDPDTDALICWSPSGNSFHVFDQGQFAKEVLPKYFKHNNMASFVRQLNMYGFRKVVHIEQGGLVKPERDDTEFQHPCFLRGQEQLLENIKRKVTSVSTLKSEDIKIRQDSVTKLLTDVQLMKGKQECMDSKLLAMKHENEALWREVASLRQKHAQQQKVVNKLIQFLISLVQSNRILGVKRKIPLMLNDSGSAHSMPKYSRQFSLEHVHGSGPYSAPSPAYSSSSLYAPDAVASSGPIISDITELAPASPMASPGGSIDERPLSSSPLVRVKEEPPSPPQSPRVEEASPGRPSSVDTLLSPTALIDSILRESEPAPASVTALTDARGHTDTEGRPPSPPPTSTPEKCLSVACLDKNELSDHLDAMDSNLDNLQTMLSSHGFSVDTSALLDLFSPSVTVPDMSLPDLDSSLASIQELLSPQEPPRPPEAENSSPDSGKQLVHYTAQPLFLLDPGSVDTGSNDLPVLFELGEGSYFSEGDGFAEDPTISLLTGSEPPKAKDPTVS
CRX, sequence (O43186 whole entry): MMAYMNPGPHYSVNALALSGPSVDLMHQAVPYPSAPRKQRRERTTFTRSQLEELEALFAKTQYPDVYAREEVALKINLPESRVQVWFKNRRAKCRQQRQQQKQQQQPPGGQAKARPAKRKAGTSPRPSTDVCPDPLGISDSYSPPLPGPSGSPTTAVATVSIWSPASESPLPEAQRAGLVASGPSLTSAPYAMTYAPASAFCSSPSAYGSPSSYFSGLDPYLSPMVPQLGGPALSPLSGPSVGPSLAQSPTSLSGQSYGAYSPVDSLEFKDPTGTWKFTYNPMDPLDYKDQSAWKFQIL

As to ATAATG, the binding signal with ELK3 is 1.22 fold enrichment (6-mer frequency, TF over GST control); in the assay with HSF1, 1.25 fold enrichment (6-mer frequency, TF over GST control); with SPIC, 1.21 fold enrichment (6-mer frequency, TF over GST control); with CRX, 1.52 fold enrichment (6-mer frequency, TF over GST control); with SPDEF it was 1.06 fold enrichment (6-mer frequency, TF over GST control); with ELF5, 1.07 fold enrichment (6-mer frequency, TF over GST control).
On to AGAAGT, for which the binding signal in the assay with ELK3 was 1.11 fold enrichment (6-mer frequency, TF over GST control); in the assay with HSF1, 1.45 fold enrichment (6-mer frequency, TF over GST control); with SPIC, 1.19 fold enrichment (6-mer frequency, TF over GST control); with ELF5, 1.1 fold enrichment (6-mer frequency, TF over GST control).
For the sequence CGGTTA, the binding signal with FLI1 is 1.05 fold enrichment (6-mer frequency, TF over GST control); in the assay with ELK3, 1 fold enrichment (6-mer frequency, TF over GST control); with SPDEF, 1.15 fold enrichment (6-mer frequency, TF over GST control); with ELF5, 1.07 fold enrichment (6-mer frequency, TF over GST control).
Consider TAGCGT, for which the binding signal is 1.04 fold enrichment (6-mer frequency, TF over GST control) in the assay with HSF1; 1.02 fold enrichment (6-mer frequency, TF over GST control) in the assay with SPIC; 1.15 fold enrichment (6-mer frequency, TF over GST control) with CRX.
AGAGCT: the binding signal with HSF1 is 1.05 fold enrichment (6-mer frequency, TF over GST control); with SPIC it was 1.04 fold enrichment (6-mer frequency, TF over GST control); with CRX it was 1.14 fold enrichment (6-mer frequency, TF over GST control).
Consider GGCTAA, for which the binding signal with ELK3 was 1.02 fold enrichment (6-mer frequency, TF over GST control); with HSF1 it was 1.15 fold enrichment (6-mer frequency, TF over GST control); with SPIC it was 1.03 fold enrichment (6-mer frequency, TF over GST control); with CRX, 1.61 fold enrichment (6-mer frequency, TF over GST control); with SPDEF, 1 fold enrichment (6-mer frequency, TF over GST control).
As for ACAAGA, the binding signal with HSF1 was 1 fold enrichment (6-mer frequency, TF over GST control); with SPIC, 1.06 fold enrichment (6-mer frequency, TF over GST control).
As to TGAAAT, the binding signal was 1.02 fold enrichment (6-mer frequency, TF over GST control) with HSF1; 1.01 fold enrichment (6-mer frequency, TF over GST control) with SPIC; 1.03 fold enrichment (6-mer frequency, TF over GST control) with CRX.
As to GTGCAT, the binding signal with ELK3 is 1.16 fold enrichment (6-mer frequency, TF over GST control); with SPIC, 1.28 fold enrichment (6-mer frequency, TF over GST control); in the assay with SPDEF it was 1.17 fold enrichment (6-mer frequency, TF over GST control); with ELF5, 1.02 fold enrichment (6-mer frequency, TF over GST control).
Consider GCAATC, for which the binding signal was 1.01 fold enrichment (6-mer frequency, TF over GST control) in the assay with HSF1 and 1 fold enrichment (6-mer frequency, TF over GST control) with CRX.
As to TGGAAG, the binding signal is 1.56 fold enrichment (6-mer frequency, TF over GST control) with HSF1 and 1.07 fold enrichment (6-mer frequency, TF over GST control) in the assay with ELF5.
For ACTGGT, the binding signal with ELK3 is 1.08 fold enrichment (6-mer frequency, TF over GST control); with SPIC it was 1.07 fold enrichment (6-mer frequency, TF over GST control); with ELF5, 1.03 fold enrichment (6-mer frequency, TF over GST control).
Turning to TGCAGC, the binding signal with ELK3 was 1.07 fold enrichment (6-mer frequency, TF over GST control); with SPIC, 1.22 fold enrichment (6-mer frequency, TF over GST control); in the assay with SPDEF it was 1.15 fold enrichment (6-mer frequency, TF over GST control).
With GAAGCC, the binding signal is 1.05 fold enrichment (6-mer frequency, TF over GST control) with ELK3; 1 fold enrichment (6-mer frequency, TF over GST control) with SPIC; 1.01 fold enrichment (6-mer frequency, TF over GST control) in the assay with SPDEF; 1.07 fold enrichment (6-mer frequency, TF over GST control) with ELF5.
For the sequence GTTACC, the binding signal with ELK3 is 1.08 fold enrichment (6-mer frequency, TF over GST control); in the assay with SPIC it was 1.03 fold enrichment (6-mer frequency, TF over GST control); with SPDEF, 1.03 fold enrichment (6-mer frequency, TF over GST control); in the assay with ELF5 it was 1.11 fold enrichment (6-mer frequency, TF over GST control).
